This is one part of the list. The hit rate among all sequences tested is not known here.
Molecular target: furin, P09958
Experiment: furin cleavage Z-score vs untreated control; higher = more cleavage, active = 3.5 or more, inactive = 1 or less, 8 variable residues between constant flanks
Procedure, shortened: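 To give the cleavage Z-score, log read counts were set against furin-free reactions, lowess-adjusted and scaled by median absolute deviation. These counts came from PCR adapter-tagged, sequenced DNA released when purified furin cut 8-mer peptides fused to a cDNA oligonucleotide and held on magnetic beads by their N-terminus. Digests were 0.01 ml, 1:10 enzyme:substrate, in 50 mM HEPES pH 7.5 with CaCl2 and NaCl, for 7.5, 15 or 30 min.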

Chain of furin, P09958 (P09958 whole entry): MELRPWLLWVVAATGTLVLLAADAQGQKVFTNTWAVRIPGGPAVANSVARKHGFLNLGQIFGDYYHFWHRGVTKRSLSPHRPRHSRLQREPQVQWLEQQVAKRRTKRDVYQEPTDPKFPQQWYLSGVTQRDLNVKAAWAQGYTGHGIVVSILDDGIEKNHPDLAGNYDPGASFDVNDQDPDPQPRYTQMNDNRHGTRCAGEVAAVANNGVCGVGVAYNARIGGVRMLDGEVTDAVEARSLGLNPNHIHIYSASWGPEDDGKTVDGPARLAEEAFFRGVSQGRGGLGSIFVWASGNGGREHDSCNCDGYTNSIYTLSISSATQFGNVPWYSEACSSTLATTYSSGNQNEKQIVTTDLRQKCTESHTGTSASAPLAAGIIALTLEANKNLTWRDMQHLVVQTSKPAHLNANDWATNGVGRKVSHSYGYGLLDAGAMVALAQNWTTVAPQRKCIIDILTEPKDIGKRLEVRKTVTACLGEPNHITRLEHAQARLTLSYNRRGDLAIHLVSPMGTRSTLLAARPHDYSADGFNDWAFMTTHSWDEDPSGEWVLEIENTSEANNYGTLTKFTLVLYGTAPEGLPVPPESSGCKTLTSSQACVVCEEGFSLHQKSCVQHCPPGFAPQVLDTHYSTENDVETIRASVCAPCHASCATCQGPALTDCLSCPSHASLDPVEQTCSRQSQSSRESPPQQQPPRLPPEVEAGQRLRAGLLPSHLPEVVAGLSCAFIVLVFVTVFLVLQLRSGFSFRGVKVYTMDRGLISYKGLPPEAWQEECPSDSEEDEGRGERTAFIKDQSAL

Sequence | furin cleavage Z-score (7.5 min) | furin cleavage Z-score (15 min) | furin cleavage Z-score (30 min)
CAQTRGLLGCAGNASASA [HC678] | 0.117 (inactive) | -0.157 (inactive) | -0.705 (inactive)
CASMLTDPSHAGNASASA [HC1247] | 0.787 (inactive) | 1.14 | 0.981 (inactive)
CARKKRKAAPAGNASASA [FS-2267] | 5.91 (active) | 5.87 (active) | 5.5 (active)
CADFERSRAFAGNASASA [FS-1845] | -0.875 (inactive) | -0.501 (inactive) | -0.616 (inactive)
CARFKRSAQFAGNASASA [FS-2663] | 9.02 (active) | 10 (active) | 9.39 (active)
CARKKRLISYAGNASASA [FS-2965] | 0.348 (inactive) | 3.83 (active) | 6.5 (active)
CARKKRKIKEAGNASASA [FS-3191] | -0.575 (inactive) | -0.156 (inactive) | 2.36
CARKKRKPEEAGNASASA [FS-3192] | 0.523 (inactive) | 1.22 | 1.86
CARKKRMAKYAGNASASA [FS-2966] | 5.67 (active) | 7.97 (active) | 8.42 (active)
CARHWTTQGCAGNASASA [HC309] | 0.306 (inactive) | -0.845 (inactive) | 0.176 (inactive)
CAMEECFQHLAGNASASA [HC26] | 0.765 (inactive) | 1.72 | 1.22
CAILAGYGAGAGNASASA [HC1086] | -0.899 (inactive) | -0.697 (inactive) | -0.69 (inactive)

— the supplement of paper PMC3545927
